Laboratory results published in PubChem BioAssay AID1159580 (chemical genetic matrix, 2015).
The whole screen tested about 5,500 compounds, of which about 2,000 (36%) were called active. Inconclusive results (about 18%) are left out. No stated cut-off is given here; in the data, active means normalized growth mostly below about 0.91 (no sharp cut-off); inconclusive means no clear call, values can overlap the other calls; inactive means mostly above about 0.92. The list shows a part of the results.

Assay: chemical genetic growth profiling, strain panel (AID 1159580);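 further: tested at 20 µM; growth read once vehicle control cultures reached saturation at 30 °C; 1 = growth at the plate median or of vehicle wells; lower values mean less growth of the strain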
Conditions: S. cerevisiae deletion strains, growth OD

Measured: normalized growth

CCC(C)COC(=O)/C=C/c1ccc(N=Cc2ccc(OC)cc2)cc1 (stereo unspecified)
active: locus YHR030C, strain SLT2, active compounds read low 0.531 | locus YJL095W, strain BCK1, active compounds read low 0.474 | locus YJR066W, strain TOR1 (second series), active compounds read low 0.241 | locus YLR113W, strain HOG1, active compounds read low 0.696 | locus YPL256C, strain CLN2, active compounds read low 0.798
inactive: locus YAR019C, strain CDC15, active compounds read low 0.961 | locus YBL105C, strain PKC1, active compounds read low 0.968 | locus YBR135W, strain CKS1, active compounds read low 0.969 | locus YBR136W, strain MEC1, active compounds read low 0.969 | locus YBR160W, strain CDC28, active compounds read low 0.978 | locus YDL017W, strain CDC7, active compounds read low 0.98 | locus YDL028C, strain MPS1, active compounds read low 0.984 | locus YDL101C, strain DUN1, active compounds read low 0.948 | locus YDL108W, strain KIN28, active compounds read low 0.965 | locus YDL132W, strain cdc53, active compounds read low 0.958 | locus YDL214C, strain PRR2, active compounds read low 0.845 | locus YDR052C, strain DBF4, active compounds read low 0.969 | locus YDR054C, strain cdc34, active compounds read low 0.964 | locus YDR226W, strain ADK1, active compounds read low 0.955 | locus YDR477W, strain SNF1, active compounds read low 0.842 | locus YER123W, strain YCK3, active compounds read low 0.743 | locus YER133W, strain GLC7, active compounds read low 0.804 | locus YFL009W, strain cdc4, active compounds read low 0.972 | locus YFL029C, strain CAK1, active compounds read low 0.962 | locus YFR003C, strain YPI1, active compounds read low 0.968 | locus YFR019W, strain FAB1, active compounds read low 0.843 | locus YFR028C, strain CDC14, active compounds read low 0.952 | locus YGR040W, strain KSS1, active compounds read low 0.811 | locus YGR052W, strain FMP48, active compounds read low 0.779 | locus YGR092W, strain DBF2, active compounds read low 0.646 | locus YHR079C, strain IRE1, active compounds read low 0.814 | locus YHR082C, strain KSP1, active compounds read low 0.852 | locus YHR205W, strain SCH9, active compounds read low 0.662 | locus YIL147C, strain SLN1, active compounds read low 0.965 | locus YJL128C, strain PBS2, active compounds read low 0.921 | locus YJL157C, strain FAR1, active compounds read low 0.864 | locus YJR016C, strain ILV3, active compounds read low 0.963 | locus YJR066W, strain TOR1, active compounds read low 0.794 | locus YKL048C, strain ELM1, active compounds read low 0.805 | locus YKL067W, strain YNK1, active compounds read low 0.873 | locus YKL101W, strain HSL1, active compounds read low 0.831 | locus YKL193C, strain SDS22, active compounds read low 0.962 | locus YKL203C, strain TOR2, active compounds read low 0.826 | locus YLR133W, strain CKI1, active compounds read low 0.825 | locus YLR403W, strain SFP1, active compounds read low 0.742 | locus YML070W, strain DAK1, active compounds read low 0.814 | locus YMR001C, strain CDC5, active compounds read low 0.964 | locus YMR205C, strain PFK2 (second series), active compounds read low 0.861 | locus YMR277W, strain FCP1, active compounds read low 0.966 | locus YNL006W, strain LST8, active compounds read low 0.972 | locus YNL020C, strain ARK1, active compounds read low 0.836 | locus YNL161W, strain CBK1, active compounds read low 0.97 | locus YNL183C, strain NPR1, active compounds read low 0.795 | locus YNL207W, strain RIO2, active compounds read low 0.947 | locus YNL222W, strain SSU72, active compounds read low 0.972 | locus YNL307C, strain MCK1 (second series), active compounds read low 0.783 | locus YOL078W, strain AVO1, active compounds read low 0.958 | locus YOL136C, strain PFK27, active compounds read low 0.755 | locus YOR061W, strain CKA2, active compounds read low 0.803 | locus YOR119C, strain RIO1, active compounds read low 0.816 | locus YOR231W, strain MKK1, active compounds read low 0.785 | locus YOR329C, strain SCD5, active compounds read low 0.975 | locus YPL031C, strain PHO85, active compounds read low 0.819 | locus YPL153C, strain RAD53, active compounds read low 0.83 | locus YPL204W, strain HRR25, active compounds read low 0.719 | locus YPL209C, strain IPL1, active compounds read low 0.959 | locus YPR025C, strain CCL1, active compounds read low 0.968 | locus YPR106W, strain ISR1, active compounds read low 0.951 | locus YPR111W, strain DBF20, active compounds read low 0.944 | strain NNK1, active compounds read low 0.941 | strain TSCII, active compounds read low 0.95
